Molecules are shown by their SMILES. Compounds without any hit were thinned out: in the full panel of roughly 83,000, 20% have a hit.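 Single-dose data. Exposure time 48 hours. Values below 10 considered active.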 A number with no mark means an inactive call. Calls of active or inactive are those of the source.

One assay has as its system HCT-15 colon. As to the kind of experiment: NCI-60 one-dose screen, 48 h (100 = growth as untreated, 0 = no growth, -100 = all killed). The following applies: 10 µM unless noted.
Regarding `CC(C)CNc1nc(N=[N+]=[N-])nc(NCC(C)C)n1`, the growth was 54% [100 µM].
On the same count and under the same terms, in the case of `CCCCCCCSc1ncnc2[nH]ncc12` it was 60.8%.
Take `COC(=O)[C@H](Cc1cn(C)cn1)NC(=O)[C@H](Cc1ccccc1)NC(=O)Nc1cc(C(F)(F)F)cc(C(F)(F)F)c1`: the growth was -77.3% [100 µM] (active).
The same measure, in the same setting: under `CC[N+](CCCCCCCCCC[N+](CC)(c1ccccn1)c1ccccn1)(c1ccccn1)c1ccccn1` stands 58.6%; under `CCCCCCC(CC#N)(CCC)CCCC` (stereo not given), 108%.
Still for that read-out and setting: under `O=C1NC(=O)/C(=C\c2ccco2)S1` stands 100%; under `Cc1sc2nc3c4ccccc4c(NCCCN(C)C)nn3c(=O)c2c1C`, 17.1%.
The same measure, in the same setting: in the case of `COc1ccc([N+](=O)[O-])c(S(=O)(=O)c2ccc(Cl)cc2)n1` it was 27.2%; in that of `COc1ccc(NC(=O)c2ccccc2-c2ccccc2)c(C(N)=O)c1`, 32.8%.
As for `CCCCCc1c(C)[nH]c(/C=C2\N=C(c3ccc[nH]3)C=C2Oc2ccccc2)c1C`, the growth is -99.5% [100 µM] (active).
Regarding `COc1ccc(NC(=O)[C@@H]2C[C@H]2c2ccccc2)c(C(N)=O)c1`, the growth is 89.5%.
With `COc1cc(-c2n[nH]nc2-c2ccccn2)cc(OC)c1OC`, the growth is 76.8%.
Consider `COC(=O)[C@H](Cc1cnc[nH]1)NC(=O)[C@@H](NC(=O)Nc1cc(C(F)(F)F)cc(C(F)(F)F)c1)C(C)C`, for which the growth is 35.4% [100 µM].
Take `O=C1C(=O)/C(=C/c2ccccc2)CCCCCC/C1=C/c1ccccc1`: the growth was 32.2%.
`O=C(Nc1ccc(Cl)cc1)Nc1nc2ccc(OC(F)(F)F)cc2o1`: the growth was 77.5%.
As for `COc1ccc(N2CCN(CC(=O)N3CCN(c4nnc(-c5ccccc5)c(-c5ccccc5)n4)CC3)CC2)cc1`, the growth is 35.9%.
The same measure, in the same setting: under `CCCCCCCCCCCCCCCCNC(=O)Nc1ccc2ccccc2c1` stands 103%; under `FCc1ncc(-c2ccc(C(F)(F)F)cc2)c(NC2CCCCCC2)n1`, 9.18% [100 µM] (active).
Same read-out and setting: under `O=Cc1ncc(-c2ccc(C(F)(F)F)cc2)c(NC2CCCCCC2)n1` stands -79% [100 µM] (active).
Take `COC(=O)[C@H](Cc1cn(C)cn1)NC(=O)[C@@H](NC(=O)Nc1cc(C(F)(F)F)cc(C(F)(F)F)c1)C(C)C`: the growth was -87.6% [100 µM] (active).
Same read-out and setting: in the case of `CSc1nc(-c2ccc(O)cc2O)c2c(=O)[nH]c(Nc3ccc(S(=O)(=O)Nc4nc(C)cc(C)n4)cc3)nc2n1` it was 104%; in that of `CC(C)OP(=O)(OC(C)C)c1ncc(-c2ccc(C(F)(F)F)cc2)c(NC2CCCCCC2)n1`, -7.06% [33.3 µM] (active).
Same read-out and setting: in the case of `NS(=O)(=O)c1ccc(-n2nc(-c3ccc(Br)cc3)ccc2=O)cc1` it was 43% [100 µM]; in that of `CC1CC=CCC1C1OCC(C)(C)CO1` (stereo not given), 97.9%.
Take `N[C@H](CS)C(=O)O`: the growth was 96.6%.
Turning to `CCCCCc1c(C)[nH]c(/C=C2\N=C(c3ccc[nH]3)C=C2Oc2ccc(Cl)cc2)c1C`, the growth was -26.6% [100 µM] (active).
Still for that read-out and setting: in the case of `[N-]=[N+]=NCc1ncc(-c2ccc(C(F)(F)F)cc2)c(NC2CCCCCC2)n1` it was 80.2% [50 µM].
The same measure, in the same setting: in the case of `COc1ccc(-c2nnc3c4[nH]cnc4ncn23)c(OC)c1` it was 29.2%.
Same read-out and setting: in the case of `C1CCC(C(CC2CCCCN2)C2CCCCC2)CC1` (stereo not given) it was 25%; in that of `CCOC(=O)c1sc(NC(=O)COc2cccc(/C=C3\Cc4ccc(Cl)cc4C3=O)c2)nc1C`, 97.4%.
As to `CCCCCCCC[Si](OCC)(OCC)OCC`, the growth was 107%.
On the same count and under the same terms, in the case of `CCOc1cc(CCNS(=O)(=O)c2ccc(C)cc2)c(C(C)=O)cc1OCC` it was 83.3% [100 µM]; in that of `CC(=O)c1ccc(NS(=O)(=O)c2ccc([N+](=O)[O-])cc2)cc1`, 95.2%.
Still for that read-out and setting: in the case of `COC(=O)[C@H](CCCCNC(=O)OCc1ccccc1)NC(=O)[C@@H](NC(=O)Nc1cc(C(F)(F)F)cc(C(F)(F)F)c1)C(C)C` it was 13.4% [100 µM]; in that of `O=C(/C=C/c1c(-c2ccccc2)[nH]c2ccccc12)S(=O)(=O)c1ccccc1`, 38.1%; in that of `CCOC(=O)C(C(=O)OCC)C1CCCCC1`, 99%.
Still for that read-out and setting: in the case of `CNc1nc(NC2CCCC2)nc(Sc2ccc(OC)cc2)n1` it was 24.8% [100 µM]; in that of `O=c1sc2ncnc3ncn1c32`, 78%.
Turning to `Cc1nn2c(/C=C3/C(=O)Nc4cc(Cl)ccc43)c(-c3ccccc3)nc2s1`, the growth was 37.8%.
On the same count and under the same terms, under `Nc1nc2c(nnn2Cc2ccc(Cl)c(Cl)c2)c(=O)[nH]1` stands 98.7%.

A further assay concerns HT29 colon. The description is as above. As to conditions: 10 µM unless noted.
On to `CC(C)CNc1nc(N=[N+]=[N-])nc(NCC(C)C)n1`, for which the growth is 60.4% [100 µM].
The same measure, in the same setting: in the case of `CCCCCCCSc1ncnc2[nH]ncc12` it was 89.3%; in that of `COC(=O)[C@H](Cc1cn(C)cn1)NC(=O)[C@H](Cc1ccccc1)NC(=O)Nc1cc(C(F)(F)F)cc(C(F)(F)F)c1`, -82.4% [100 µM] (active); in that of `CC[N+](CCCCCCCCCC[N+](CC)(c1ccccn1)c1ccccn1)(c1ccccn1)c1ccccn1`, -34% (active).
Turning to `CCCCCCC(CC#N)(CCC)CCCC` (stereo not given), the growth is 111%.
`O=C1NC(=O)/C(=C\c2ccco2)S1`: the growth was 114%.
With `Cc1sc2nc3c4ccccc4c(NCCCN(C)C)nn3c(=O)c2c1C`, the growth is -17.8% (active).
For `COc1ccc([N+](=O)[O-])c(S(=O)(=O)c2ccc(Cl)cc2)n1`, the growth is 73.7%.
For the compound `COc1ccc(NC(=O)c2ccccc2-c2ccccc2)c(C(N)=O)c1`, the growth was 11.4%.
With `CCCCCc1c(C)[nH]c(/C=C2\N=C(c3ccc[nH]3)C=C2Oc2ccccc2)c1C`, the growth is -56.9% [100 µM] (active).
On to `COc1ccc(NC(=O)[C@@H]2C[C@H]2c2ccccc2)c(C(N)=O)c1`, for which the growth is 95.5%.
On the same count and under the same terms, in the case of `COc1cc(-c2n[nH]nc2-c2ccccn2)cc(OC)c1OC` it was 112%; in that of `COC(=O)[C@H](Cc1cnc[nH]1)NC(=O)[C@@H](NC(=O)Nc1cc(C(F)(F)F)cc(C(F)(F)F)c1)C(C)C`, -80.3% [100 µM] (active).
Same read-out and setting: in the case of `O=C1C(=O)/C(=C/c2ccccc2)CCCCCC/C1=C/c1ccccc1` it was -25.6% (active).
Take `O=C(Nc1ccc(Cl)cc1)Nc1nc2ccc(OC(F)(F)F)cc2o1`: the growth was 84.7%.
Still for that read-out and setting: in the case of `COc1ccc(N2CCN(CC(=O)N3CCN(c4nnc(-c5ccccc5)c(-c5ccccc5)n4)CC3)CC2)cc1` it was 26.1%.
With `CCCCCCCCCCCCCCCCNC(=O)Nc1ccc2ccccc2c1`, the growth is 107%.
`FCc1ncc(-c2ccc(C(F)(F)F)cc2)c(NC2CCCCCC2)n1`: the growth was -33.6% [100 µM] (active).
Turning to `O=Cc1ncc(-c2ccc(C(F)(F)F)cc2)c(NC2CCCCCC2)n1`, the growth was -80.8% [100 µM] (active).
On the same count and under the same terms, in the case of `COC(=O)[C@H](Cc1cn(C)cn1)NC(=O)[C@@H](NC(=O)Nc1cc(C(F)(F)F)cc(C(F)(F)F)c1)C(C)C` it was -81.4% [100 µM] (active); in that of `CSc1nc(-c2ccc(O)cc2O)c2c(=O)[nH]c(Nc3ccc(S(=O)(=O)Nc4nc(C)cc(C)n4)cc3)nc2n1`, 113%; in that of `CC(C)OP(=O)(OC(C)C)c1ncc(-c2ccc(C(F)(F)F)cc2)c(NC2CCCCCC2)n1`, -68.3% [33.3 µM] (active).
Still for that read-out and setting: under `NS(=O)(=O)c1ccc(-n2nc(-c3ccc(Br)cc3)ccc2=O)cc1` stands 63.9% [100 µM]; under `CC1CC=CCC1C1OCC(C)(C)CO1` (stereo not given), 109%.
Same read-out and setting: under `N[C@H](CS)C(=O)O` stands 95.9%; under `CCCCCc1c(C)[nH]c(/C=C2\N=C(c3ccc[nH]3)C=C2Oc2ccc(Cl)cc2)c1C`, 0.582% [100 µM] (active); under `[N-]=[N+]=NCc1ncc(-c2ccc(C(F)(F)F)cc2)c(NC2CCCCCC2)n1`, 69.8% [50 µM].
In the case of `COc1ccc(-c2nnc3c4[nH]cnc4ncn23)c(OC)c1`, the growth was 19.5%.
Same read-out and setting: under `C1CCC(C(CC2CCCCN2)C2CCCCC2)CC1` (stereo not given) stands -53.8% (active); under `CCOC(=O)c1sc(NC(=O)COc2cccc(/C=C3\Cc4ccc(Cl)cc4C3=O)c2)nc1C`, 118%; under `CCCCCCCC[Si](OCC)(OCC)OCC`, 103%.
Still for that read-out and setting: in the case of `CCOc1cc(CCNS(=O)(=O)c2ccc(C)cc2)c(C(C)=O)cc1OCC` it was 79.7% [100 µM]; in that of `CC(=O)c1ccc(NS(=O)(=O)c2ccc([N+](=O)[O-])cc2)cc1`, 108%; in that of `COC(=O)[C@H](CCCCNC(=O)OCc1ccccc1)NC(=O)[C@@H](NC(=O)Nc1cc(C(F)(F)F)cc(C(F)(F)F)c1)C(C)C`, -60.8% [100 µM] (active).
For `O=C(/C=C/c1c(-c2ccccc2)[nH]c2ccccc12)S(=O)(=O)c1ccccc1`, the growth is 34%.
Still for that read-out and setting: under `CCOC(=O)C(C(=O)OCC)C1CCCCC1` stands 102%.
With `CNc1nc(NC2CCCC2)nc(Sc2ccc(OC)cc2)n1`, the growth was 3.05% [100 µM] (active).
The same measure, in the same setting: under `O=c1sc2ncnc3ncn1c32` stands 56.2%; under `Cc1nn2c(/C=C3/C(=O)Nc4cc(Cl)ccc43)c(-c3ccccc3)nc2s1`, 36.6%; under `Nc1nc2c(nnn2Cc2ccc(Cl)c(Cl)c2)c(=O)[nH]1`, 100%.

For the origin of these results see PubChem BioAssay (NCI).
